Read-out in experiment [1]: Interleukin-8 (IL8), CXCL8 (gene 3576)
Briefly: BSK_3C_IL8: BioMAP Diversity Plus: 3C Assay for Interleukin-8 (IL8) Biomarker Activity (AID 2283020). The following applies: primary human endothelial cells (HUVEC); actives raise or lower the signal. Put shortly:
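Using DMSO-treated wells as the baseline, bidirectional curve fitting was applied to ELISA-measured IL-8 from human umbilical vein endothelial cultures sampled 24 h after compound addition.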

Read-out in experiment [2]: Monokine induced gamma interferon (MIG), CXCL9 (gene 4283)
Briefly: BSK_3C_MIG: BioMAP Diversity Plus: 3C Assay for Monokine induced gamma interferon (MIG) Biomarker Activity (AID 2283021). The following applies: primary human endothelial cells (HUVEC); actives raise or lower the signal. In outline:
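ELISA-measured MIG in dosed HUVEC 3C cultures at 24 h, analysed by bidirectional fitting with DMSO defining baseline activity.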

The nature of experiment [3]: BSK_3C_SRB: Viability Assessment in the BioMAP Diversity Plus: 3C Assay (AID 2283023).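 Also: fitted both ways against DMSO so a hit may be signal rise or drop.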 The following applies: primary human endothelial cells (HUVEC). Put shortly: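 HUVEC, 24 h post-dose; 10% TCA fix, 0.1% SRB stain, A560 nm. Bidirectional curve fit vs DMSO negative control.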
Read-out in experiment [4]: Matrix Metallopeptidase 1 (MMP1), MMP1 (gene 4312)
As to the kind of experiment: BSK_BE3C_MMP1: BioMAP Diversity Plus: BE3C Assay for Matrix Metallopeptidase 1 (MMP1) Biomarker Activity (AID 2283024). As to conditions: primary human bronchial epithelial cells; actives raise or lower the signal. Put shortly: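 In this multiplexed primary-cell system, human bronchial epithelium received chemicals for 24 h before an ELISA for MMP1. Values reflect bidirectional fits normalised to the DMSO baseline.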

Experiment [5] is described as follows: BSK_3C_Vis: BioMAP Diversity Plus: 3C Assay for Morphology Visualization (AID 2283025).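 Also: fitted both ways so gain or loss versus DMSO counts.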 The following applies: primary human endothelial cells (HUVEC). In outline: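 Light-microscopy morphology readout, 24 h exposure, human primary umbilical vein endothelium; analysed relative to DMSO with bidirectional fitting.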
Read-out in experiment [6]: Pselectin, SELP (gene 6403)
As to the kind of experiment: BSK_4H_Pselectin: BioMAP Diversity Plus: 4H Assay for Pselectin Biomarker Activity (AID 2283026). The following applies: primary human endothelial cells (HUVEC); actives raise or lower the signal. In outline: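 Bidirectional fits against DMSO gave the endpoint. Cells: primary human umbilical vein endothelium, chemical-treated for 24 h before ELISA detection of P-selectin.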

A short description of experiment [7]: BSK_4H_SRB: Viability Assessment in the BioMAP Diversity Plus: 4H Assay (AID 2283027).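 Also: cells exposed to compound for 24 h before staining.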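 As to AC50: curves fitted both ways versus DMSO so AC50 may be loss or gain.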 The following applies: primary human endothelial cells (HUVEC). In outline: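 HUVEC, 24 h post-dose; 10% TCA fix, 0.1% SRB stain, A560 nm. Total protein = overt cytotoxicity, parallel to biomarker read. Bidirectional fit vs DMSO baseline.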
Experiment [8] is described as follows: BSK_BE3C_SRB: Viability Assessment in the BioMAP Diversity Plus: BE3C Assay (AID 2283028). As to conditions: primary human bronchial epithelial cells. Put shortly:
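Primary human bronchial epithelium; chemical dosing, 24 h; 10% TCA fix, 0.1% SRB stain, A560; bidirectional fit vs DMSO baseline.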

Read-out in experiment [9]: Thrombomodulin, THBD (gene 7056)
Briefly: BSK_3C_Thrombomodulin: BioMAP Diversity Plus: 3C Assay for Thrombomodulin Biomarker Activity (AID 2283029). The following applies: primary human endothelial cells (HUVEC); actives raise or lower the signal. Put shortly:
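In a multiplexed primary-cell system, human umbilical vein endothelium received chemical and was assayed 24 h later for thrombomodulin by ELISA. Parallel cultures were SRB-stained (0.1% SRB after 10% TCA fixation, read at 560 nm) to flag cytotoxicity.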

Read-out in experiment [10]: Urokinase-type plasminogen activator receptor (uPAR), PLAUR (gene 5329)
Briefly: BSK_4H_uPAR: BioMAP Diversity Plus: 4H Assay for Urokinase-type plasminogen activator receptor (uPAR) Biomarker Activity (AID 2283030). As to conditions: primary human endothelial cells (HUVEC); actives raise or lower the signal. Put shortly: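 HUVEC, 24 h post-dose; uPAR by ELISA; bidirectional fit vs DMSO baseline.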

Read-out in experiment [11]: Vascular endothelial growth factor receptor 2 (Homo sapiens) (UniProt P35968)
Briefly: BSK_4H_VEGFRII: BioMAP Diversity Plus: 4H Assay for Vascular endothelial growth factor receptor 2 (VEGFR2) Biomarker Activity (AID 2283031). The following applies: primary human endothelial cells (HUVEC); actives raise or lower the signal. In outline: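 HUVEC (human primary), 4H system; 24 h post-dose; VEGFRII by ELISA; bidirectional curve fit vs DMSO baseline; gain or loss of signal scored.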

Read-out in experiment [12]: Human Leukocyte Antigen - DR isotype (HLADR), HLA-DRA (gene 3122)
Briefly: BSK_BE3C_HLADR: BioMAP Diversity Plus: BE3C Assay for Human Leukocyte Antigen - DR isotype (HLADR) Biomarker Activity (AID 2283032). The following applies: primary human bronchial epithelial cells; actives raise or lower the signal. In outline:
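BioMAP BE3C format: human bronchial epithelium, 24 h compound treatment, ELISA detection of HLA-DR, with bidirectional analysis relative to DMSO.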

Read-out in experiment [13]: Vascular cell adhesion molecule 1 (VCAM1), VCAM1 (gene 7412)
As to the kind of experiment: BSK_4H_VCAM1: BioMAP Diversity Plus: 4H Assay for Vascular cell adhesion molecule 1 (VCAM1) Biomarker Activity (AID 2283033).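 Also: cell-surface VCAM-1 protein measured by ELISA.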 The following applies: primary human endothelial cells (HUVEC); actives raise or lower the signal. Put shortly: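 In this human endothelial (HUVEC) system, biomarker ELISA was run 24 h after compound addition, and total protein in parallel wells was assessed by SRB at 560 nm; DMSO served as negative control.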

Read-out in experiment [14]: Interferon-gamma inducible Protein 10 (IP10), CXCL10 (gene 3627)
Briefly: BSK_BE3C_IP10: BioMAP Diversity Plus: BE3C Assay for Interferon-gamma inducible Protein 10 (IP10) Biomarker Activity (AID 2283034). The following applies: primary human bronchial epithelial cells; actives raise or lower the signal. Put shortly:
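BE3C cells (human bronchial epithelial, primary); 24 h exposure; ELISA for IP-10; DMSO-referenced bidirectional fit.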

Read-out in experiment [15]: Monokine induced gamma interferon (MIG), CXCL9 (gene 4283)
Briefly: BSK_BE3C_MIG: BioMAP Diversity Plus: BE3C Assay for Monokine induced gamma interferon (MIG) Biomarker Activity (AID 2283035). As to conditions: primary human bronchial epithelial cells; actives raise or lower the signal. Put shortly: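 Dose cells (human primary bronchial epithelial), incubate 24 h, quantify MIG by ELISA, then fit concentration–response in both directions relative to DMSO control.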

Read-out in experiment [16]: Transforming growth factor beta 1 (TGFb1), TGFB1 (gene 7040)
Briefly: BSK_BE3C_TGFb1: BioMAP Diversity Plus: BE3C Assay for Transforming growth factor beta 1 (TGFb1) Biomarker Activity (AID 2283036;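 also: TGF-b1 protein level measured by ELISA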). As to conditions: primary human bronchial epithelial cells; actives raise or lower the signal. Put shortly:
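TGF-b1 measured via ELISA, 24 h after chemical dosing of human bronchial epithelial cells (BE3C). Overt cytotoxicity assessed in parallel by SRB (0.1%, TCA-fixed, 560 nm); analysis bidirectional relative to DMSO.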

Read-out in experiment [17]: Plasminogen activator inhibitor-1 (PAI1), SERPINE1 (gene 5054)
As to the kind of experiment: BSK_BE3C_PAI1: BioMAP Diversity Plus: BE3C Assay for Plasminogen activator inhibitor-1 (PAI1) Biomarker Activity (AID 2283037). As to conditions: primary human bronchial epithelial cells; actives raise or lower the signal. Put shortly: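 In this multiplexed primary-cell system, bronchial epithelial cells receive test chemical and are sampled at 24 h. PAI-1 is read by ELISA, with DMSO serving as negative control for bidirectional fitting.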

Read-out in experiment [18]: urokinase plasminogen activator (uPA), PLAU (gene 5328)
As to the kind of experiment: BSK_BE3C_uPA: BioMAP Diversity Plus: BE3C Assay for urokinase plasminogen activator (uPA) Biomarker Activity (AID 2283038).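 Also: uPA protein level quantified by ELISA in cell cultures; uPA read one day after compound addition.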 The following applies: primary human bronchial epithelial cells; actives raise or lower the signal. Put shortly: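 ELISA read-out of uPA in human lung primary bronchial epithelial cultures, 24 h post-dosing. Gain or loss of signal fitted bidirectionally relative to DMSO baseline; cytotoxicity checked in parallel cultures via SRB total protein stain.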

Read-out in experiment [19]: Urokinase-type plasminogen activator receptor (uPAR), PLAUR (gene 5329)
As to the kind of experiment: BSK_BE3C_uPAR: BioMAP Diversity Plus: BE3C Assay for Urokinase-type plasminogen activator receptor (uPAR) Biomarker Activity (AID 2283039).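 Also: uPAR protein level measured by ELISA on the cells; cells exposed to compound for one day before measurement.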 As to conditions: primary human bronchial epithelial cells; actives raise or lower the signal. In outline: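 Chemically treated human bronchial epithelial cells (lung primary) are assayed for uPAR by ELISA after 24 h, with data fitted in both directions using DMSO as negative control.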

Experiment [20] deals with human Vitamin D Receptor (VDR), VDR (gene 7421) (UniProt P11473). As to the kind of experiment: ATG_VDR_TRANS: Attagene TRANS-FACTORIAL HepG2 Assay for human Vitamin D Receptor (VDR) (AID 2283022; active = hit-call score of the fitted dose curve at least 0.9, where 1 is the maximum). Put shortly:
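RT-PCR/capillary electrophoresis read-out of reporter mRNA induction in transiently transfected HepG2; 24 h dosing; chimeric NR-Gal4 (TRANS format); gain-of-signal fit against DMSO baseline.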

Broadly, the AC50 is the concentration at which the activity in the assay is half-maximal.

The structures appear in SMILES notation. Records with an inconclusive call do not appear. Some compounds were tested as several samples or in several runs, with calls that do not always agree. Active and inactive are the calls of the source. The calls were made as follows, unless noted: active = hit-call score of the fitted dose curve at least 0.9, where 1 is the maximum; inactive = score below 0.9.

Sequence of human Vitamin D Receptor (VDR), VDR (gene 7421) (P11473 whole entry, looked up, the tested form may be a part): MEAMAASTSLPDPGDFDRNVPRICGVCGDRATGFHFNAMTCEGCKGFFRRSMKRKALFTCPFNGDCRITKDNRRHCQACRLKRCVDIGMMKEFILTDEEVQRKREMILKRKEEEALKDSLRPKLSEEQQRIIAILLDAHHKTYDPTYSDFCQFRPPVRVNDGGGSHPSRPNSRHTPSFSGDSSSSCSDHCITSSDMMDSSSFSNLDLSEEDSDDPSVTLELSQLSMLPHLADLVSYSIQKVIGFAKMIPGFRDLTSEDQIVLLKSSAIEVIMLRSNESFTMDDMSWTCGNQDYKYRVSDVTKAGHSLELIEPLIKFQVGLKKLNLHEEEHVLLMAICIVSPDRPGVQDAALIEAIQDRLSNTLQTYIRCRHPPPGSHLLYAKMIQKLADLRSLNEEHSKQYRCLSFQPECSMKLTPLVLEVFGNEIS

As for `CN(Cc1cnc2nc(N)nc(N)c2n1)c1ccc(C(=O)N[C@@H](CCC(=O)O)C(=O)O)cc1`, the result in experiment [1], in experiment [2], in [3], in experiment [4], in experiment [5] and in [6] was inactive. The outcome in [7], in experiment [8], in experiment [9], in experiment [10], in experiment [11] and in [12] was inactive. The outcome in [13], in experiment [14], in experiment [15], in experiment [16], in [17] and in experiment [18] was inactive. Further, the result in experiment [19] was inactive. In experiment [17], the half-maximal activity concentration (AC50) was 2.71 µM (active).
Regarding `CCC(C)c1ccccc1O` (stereo unspecified), the outcome in experiment [1], in experiment [2], in [20], in [3], in experiment [4] and in experiment [5] was inactive. Moreover, the outcome in [6], in experiment [7], in experiment [8], in experiment [9], in [10] and in experiment [11] was inactive. The outcome in experiment [12], in experiment [13], in [14], in [15], in experiment [16] and in experiment [17] was inactive. Moreover, the result in experiment [18] and in experiment [19] was inactive.
As for `O=P(O)(O)CCC(F)(F)C(F)(F)C(F)(F)C(F)(F)C(F)(F)C(F)(F)C(F)(F)C(F)(F)F`, the result in [1], in [2], in experiment [20], in experiment [3], in experiment [4] and in experiment [6] was inactive. Moreover, the outcome in experiment [7], in experiment [8], in [9], in [10], in [11] and in experiment [12] was inactive. Besides, the result in experiment [13], in experiment [14], in experiment [15], in experiment [17], in experiment [18] and in experiment [19] was inactive. Moreover, the AC50 is 47 µM (active) in experiment [3], 11.5 µM (active) in experiment [4] and 42.7 µM (active) in experiment [7].
For `CCOC(=O)CN[C@@H](C(=O)N1CC[C@H]1C(=O)NCc1ccc(/C(N)=N/O)cc1)C1CCCCC1`, the outcome in experiment [1], in experiment [2], in experiment [20], in experiment [3], in experiment [4] and in experiment [5] was inactive. The result in experiment [6], in [7], in [8], in experiment [9], in experiment [10] and in [11] was inactive. Besides, the outcome in experiment [12], in experiment [13], in experiment [14], in experiment [15], in experiment [16] and in [17] was inactive. Also, the outcome in [18] and in [19] was inactive.
As to `Cc1cccc2c1ccc1ccccc12`, the outcome in experiment [1], in experiment [2], in [20], in [3], in experiment [4] and in [5] was inactive. In addition, the result in experiment [6], in experiment [7], in [8], in experiment [9], in [10] and in [11] was inactive. Further, the result in experiment [12], in [13], in experiment [14], in experiment [15], in experiment [16] and in experiment [17] was inactive. Moreover, the result in experiment [18] and in experiment [19] was inactive.

For the origin of these results see PubChem BioAssay (EPA / NIEHS).
